Data taken from PubChem BioAssay (Tox21).
Inconclusive results are not listed. The source made the active and inactive calls. Unless noted, calls come from the whole dose curve; as a rule, active = well fitted curve in the direction sought with a large enough effect in the repeat runs; inconclusive = weak or mixed curves; inactive = no such curve, though single readings can be large; an effect the other way counts as inactive or inconclusive.

Tests used:
[1] = qHTS assay for small molecule agonists of the p53 signaling pathway (AID 651631; calls by dose curve; note: nearly all actives have a fitted effect of over 15% in size)
Procedure, shortened: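 Fluorescence intensity from cleaved LiveBLAzer B/G substrate (2 h, room temperature) served as the signal. Beforehand, HCT-116 reporter cells bearing p53 response elements were treated 16 h at 37 °C with DMSO-dissolved compounds.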

[2] = qHTS assay for small molecules that induce genotoxicity in human embryonic kidney cells expressing luciferase-tagged ATAD5 (AID 651632); note: nearly all actives have a fitted effect of over 15% in size
Procedure, shortened: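 Cells were seeded at 2,000 per well, dosed with compound, and incubated 16 hr at 37C in 5% CO2. Luciferase activity was then quantified after a 30 min room-temperature incubation with Amplite.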

[3] = qHTS assay for small molecule agonists of the p53 signaling pathway - cell viability (AID 651633; calls by dose curve;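 note: p53RE-bla HCT reporter cells with a stable beta-lactamase p53 reporter; series mostly up to about 83 µM; nearly all actives have a fitted effect of over 30% in size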)
Procedure, shortened: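 p53RE-bla cells were treated with compound for 16 hours at 37 C. Cytotoxicity was then measured as CellTiter-Glo luminescence after 30 min at room temperature.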

[4] = qHTS assay for small molecules that induce genotoxicity in human embryonic kidney cells expressing luciferase-tagged ATAD5 - cell viability (AID 651634; calls by dose curve; note: nearly all actives have a fitted effect of over 25% in size)
Procedure, shortened: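 Cells (HEK293T, luciferase-tagged ATAD5) are seeded at 2,000 per well, dosed with compound or DMSO vehicle, and incubated 15.5 hr at 37C and 5% CO2. CellTiter-Fluor is added for 30 min before fluorescence is measured.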

[5] = qHTS assay for small molecule disruptors of the mitochondrial membrane potential - cell viability (AID 720634; calls by dose curve;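 note: human HepG2 liver cancer cells; series mostly up to about 83 µM; nearly all actives have a fitted effect of over 20% in size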)
Procedure, shortened: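 Cytotoxicity was measured by ATP quantitation in HepG2 wells that had first been treated with compound for 1 hr and stained with m-MPI dye; CellTiter-Glo incubation was 30 min at room temperature.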

[6] = qHTS assay for small molecule disruptors of the mitochondrial membrane potential (AID 720635)
Procedure, shortened: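 HepG2 cells exposed to compound 1 hr at 37C, then Mito-MPS dye 30 min. Ratio read of aggregate (540/590 nm) versus monomer (490/535 nm) fluorescence.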

[7] = qHTS assay to test for compound auto fluorescence at 590 nm (red) in HepG2 cells (AID 720674)
Procedure, shortened: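 Seeding: 2,000 HepG2 cells/well, MEM/10% FBS, overnight 37 C. Dosing: compound vs DMSO. Incubation: 1 hr, 37 C, 5% CO2. Read: fluorescence 540 ex/590 em, Rose Bengal sodium as red reference.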

[8] = qHTS assay to test for compound auto fluorescence at 535 nm (green) in HepG2 cells (AID 720675)
[9] = qHTS assay to test for compound auto fluorescence at 460 nm (blue) in HEK293 cells (AID 720678)
Procedure, shortened: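 Intrinsic compound fluorescence is recorded in live HEK293 cultures after overnight incubation at 37C, 5% CO2, using excitation 405 nm and emission 460 nm. Values are referenced to triamterene.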

[10] = qHTS assay to test for compound auto fluorescence at 590 nm (red) in HEK293 cells (AID 720679)
Procedure, shortened: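 Red autofluorescence, HEK293 cells: 2,000 cells/well; attach 4-5 hr 37C; add 23 nL cpd or DMSO; incubate o/n 37C 5% CO2; read Ex540/Em590; Rose Bengal sodium reference.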

Measured: Potency

O=C(O)COc1nn(Cc2ccccc2)c2ccccc12
inactive: all assays above

O=C(O)CCCc1ccccc1
inactive: all assays above

N[C@H]1CN(c2c(F)cc3c(=O)c(C(=O)O)cn(C4C[C@H]4F)c3c2Cl)CC12CC2 (stereo partly drawn)
inactive: all assays above

O=C(CCCN1CCN(c2ccccn2)CC1)c1ccc(F)cc1
inactive: all assays above

C[C@](N)(Cc1ccc(O)cc1)C(=O)O
inactive: all assays above

O=c1n(CCO)c(=O)n(CCO)c(=O)n1CCO
inactive: all assays above

CCCN1CCCC[C@H]1C(=O)Nc1c(C)cccc1C
not listed: [6]
inactive: all other assays above

N[C@@H](C(=O)N[C@@H]1C(=O)N2C(C(=O)O)=C(Cl)CS[C@H]12)c1ccccc1
not listed: [6]
inactive: all other assays above

CCc1nccnc1CC
not listed: [6]
inactive: all other assays above

ClC(Cl)(Br)Br
not listed: [6]
inactive: all other assays above

COC(=O)[C@@H](N)Cc1ccc(O)c(O)c1
inactive: all assays above

O=C1CCCC(=O)C1
inactive: all assays above

C1CN(CCOCCN2CCOCC2)CCO1
not listed: [6]
inactive: all other assays above

O=C(CCCN1CCC(O)(c2cccc(C(F)(F)F)c2)CC1)c1ccc(F)cc1
not listed: [6]
inactive: all other assays above

OC[C@]1(O)OC[C@@H](O)[C@H](O)[C@@H]1O
inactive: all assays above

O=C(O)CNC(=O)c1ccc([N+](=O)[O-])cc1
inactive: all assays above

N=C(N)c1ccc2cc(OC(=O)c3ccc(N=C(N)N)cc3)ccc2c1
not listed: [6]
inactive: all other assays above

COC(=O)NN
not listed: [6]
inactive: all other assays above

CC(=O)CC(C)(C)C1CCCCC1
not listed: [6]
inactive: all other assays above

CCC(=O)OC(C)c1ccccc1 (stereo not drawn)
not listed: [6]
inactive: all other assays above

CC(C)CNCC(C)C
inactive: all assays above

COc1nc(N)nc2c1ncn2[C@@H]1O[C@H](CO)[C@@H](O)[C@@H]1O
not listed: [6]
inactive: all other assays above

CCN(CC)CCNC(=O)c1cc(S(C)(=O)=O)ccc1OC
inactive: all assays above

C=CCOCC(CC)(CO)COCC=C
inactive: all assays above

CN1CCCC1
not listed: [6]
inactive: all other assays above

CCC(C)C1CCCCC1=O (stereo not drawn)
inactive: all assays above
